# PubChem BioAssay (Tox21)
# Records with an inconclusive call do not appear. The source made the active and inactive calls. Calls come from the whole dose curve; as a rule, active = well fitted cell-killing curve with a large enough effect in the repeat runs (not every such curve was filed as active); inconclusive = weak or mixed curves, or effect the other way; inactive = no such curve, though single readings can be large or run the other way.
# Assay: qHTS assay to identify small molecule antagonists of the estrogen related receptor signaling pathway with the pleiotropic PPARgamma coactivator (PGC) from Tox21 10K library - cell viability counter screen (AID 1224840); note: nearly all actives have a fitted effect of over 40% in size
# Conditions: PGC/ERR reporter cells viability, CellTiter-Fluor, 17.5 h; series mostly up to 92.4 µM; viability change, negative = cytotoxic: at the top concentration
# Excerpt: National Center for Advancing Translational Sciences [NCATS]
# NIH Chemical Genomics Center [NCGC]
# U.S. Environmental Protection Agency [EPA]
# National Institutes of Environmental Health Sciences [NIEHS]
# National Toxicology Program [NTP]
# U.S. Food and Drug Administration [FDA]
# Estrogen related receptors (ERRs), the first orphan nuclear receptors discovered, play an important role in the control of cellular energy metabolism. ERRs are required for high-energy production in response to the environmental challenges. The pleiotropic PPARgamma coactivator (PGC) is a major partner of ERR and a key regulator in energy homeostasis. Together they have been implicated in the etiology of metabolic disorders such as Type 2 diabetes and metabolic syndrome. ERR-alpha was also identified as an adverse marker for breast cancer progression; ERR-alpha-positive tumors have a poor prognosis. To screen and to identify environmental compounds that perturb the ERR and PGC/ERR signaling pathways could provide valuable information for potential therapeutic or preventive measures in the treatment of metabolic disease. To differentiate true PGC/ERR antagonists or agonist from cytotoxic substances, the assay is multiplexed with cell viability assay.
# Tox21 Assay Protocol Summary:
# The PGC/ERR cells were dispensed at 2,000 cells/5 ul/well in 1536-well white plates using a Multidrop dispenser. After the assay plates were incubated at a 37 C/5% CO2 incubator for 6 hours, 23 nL of compounds dissolved in DMSO, positive and negative controls or DMSO only was transferred to the assay plate by a pin tool. The plates were incubated at 37 C for 17.5 hours. 1 ul/well of CellTiter-Fluor reagent was added into the assay plates using a Flying Reagent Dispenser. After 30-minute incubation at 37 C/5% CO2, the fluorescence intensity in the plates was measured using a ViewLux plate reader.
# % is set by controls: 0 for no effect and ±100 for the full control effect; potency is the fitted concentration of half-maximal effect.
Structure (SMILES),Potency,"viability change, negative = cytotoxic"
CCCCCCCCNC(C)C(O)c1ccc(SC(C)C)cc1 (stereo not given),29.8 µM (active),
Cc1cc(CCN2CCN(c3nsc4ccccc34)CC2)cc2c1NC(=O)CC2(C)C,27.3 µM (active),
CCCC(C)c1ccccc1O (stereo not given),,-14.1% (inactive)
CCC1OCC(COc2ccc(Oc3ccccc3)cc2)O1 (stereo not given),,-0.573% (inactive)
CCCCCCCCCCCCc1ccc(O)cc1,48.6 µM (active),
Nc1nc2ccccc2n1Cc1ccc(F)cc1,,-17.2% [at 42.5 µM] (inactive)
O=C1CCCCCN1SSN1CCCCCC1=O,,-19.9% (inactive)
CCCCN1CCCC[C@H]1C(=O)Nc1c(C)cccc1C,,-3.82% [at 42.5 µM] (inactive)
OCc1c[nH]c2ccccc12,,-11.4% (inactive)
CCCCC(CC)COP(=O)(O)OCC(CC)CCCC (stereo not given),,-21.2% (inactive)
NNc1nc(-c2ccc(N)cc2)cs1,61.1 µM (active),
Cc1cc(O)c2ccccc2c1O,,-23.5% [at 42.5 µM] (inactive)
COC(=O)c1cc(Cl)ccc1OC,,2.44% [at 42.5 µM] (inactive)
Cc1ccc2oc(CN(Cc3ccccc3)C(=O)Nc3c(F)cc(F)cc3F)c(-c3ccc(Cl)cc3)c2c1,,-10.5% (inactive)
CCCCCCCCCCCCCCCC[N+](C)(C)CCN(Cc1ccc(OC)cc1)c1ncccn1,,-23.9% [at 42.5 µM] (inactive)
O=Cc1cc(O)ccc1Br,,5.47% (inactive)
Oc1ccc(N=Nc2ccccc2)cc1,27.7 µM (active),
CCCCCCCC[P+](CCCCCCCC)(CCCCCCCC)CCCCCCCC,10.8 µM (active),
Cc1nc(-c2ccc3c(c2)CCN(CCC2CCC(NC(=O)/C=C/c4ccc(F)cc4)CC2)CC3)no1 (stereo not given),,-15.8% [at 42.5 µM] (inactive)
N=C1N=C(N)c2cc3ccccc3cc21,27.3 µM (active),

Structure (SMILES),Potency,"viability change, negative = cytotoxic"
C=C(C)C(=O)OCC[N+](C)(C)C,,2.87% (inactive)
C[n+]1cc2c3c(ccc2c2ccc4cc5c(cc4c21)OCO5)OCO3,3.26 µM (active),
CN(C)[C@@H]1C(=O)C(C(N)=O)=C(O)[C@@]2(O)C(=O)C3=C(O)c4c(O)cccc4C[C@H]3C[C@@H]12,,-16.3% [at 42.5 µM] (inactive)
CCc1cc(Cc2cc(CC)cc(C(C)(C)C)c2O)c(O)c(C(C)(C)C)c1,43.3 µM (active),
CC[C@@]1(O)C(=O)OCc2c1cc1n(c2=O)Cc2c-1nc1ccccc1c2/C=N/OC(C)(C)C,,-1.91% [at 42.5 µM] (inactive)
Cc1oc(-c2ccccc2)nc1CCC(=O)c1ccc(CC2SC(=O)NC2=O)cc1 (stereo not given),,-10.8% [at 42.5 µM] (inactive)
O=C1C=CC(=O)N1c1ccc(Cc2ccc(N3C(=O)C=CC3=O)cc2)cc1,27.3 µM (active),
Nc1c(Cl)cc(Cl)cc1Cl,,-11.1% (inactive)
CO[Si](CCCNc1ccccc1)(OC)OC,,1.27% (inactive)
CC(C)(C)C(=O)OCOC(=O)[C@@H]1N2C(=O)[C@@H](NC(=O)[C@H](N)c3ccccc3)[C@H]2SC1(C)C,,2.12% [at 42.5 µM] (inactive)
CC(NN)c1ccccc1 (stereo not given),,-1.05% [at 19 µM] (inactive)
O=C1c2ccccc2Cc2ccccc21,,-1.33% (inactive)
Cc1cc(O)c(C(C)(C)C)cc1Sc1cc(C(C)(C)C)c(O)cc1C,30.6 µM (active),
NC(=O)CC[C@@H]1NC(=O)[C@H](Cc2ccccc2)NC(=O)[C@H](Cc2ccc(O)cc2)NC(=O)CCSSC[C@@H](C(=O)N2CCC[C@H]2C(=O)N[C@@H](CCCN=C(N)N)C(=O)NCC(N)=O)NC(=O)[C@H](CC(N)=O)NC1=O,,9.74% [at 42.5 µM] (inactive)
CN(C)c1ccc(C2(c3ccc(N(C)C)cc3)OC(=O)c3cc(N(C)C)ccc32)cc1,,-17.4% (inactive)
CC(C)=CCOc1ccc(/C=C/C(=O)c2ccc(OCC=C(C)C)cc2OCC(=O)O)cc1,,-13.6% [at 42.5 µM] (inactive)
O=C(O)c1cc(O)c2c(c1)C(=O)c1cccc(O)c1C2=O,,-1.73% (inactive)
CCN1/C(=C/C=C/c2sc3ccccc3[n+]2CC)Sc2ccccc21,6.51 µM (active),
O=c1[nH]sc2cc(Cl)ccc12,,-27.8% [at 42.5 µM] (inactive)
Cc1ccc(O)c2ncccc12,23.7 µM (active),
